# Values joined by “and” are separate entries in the source; they are usually repeats but may differ in a detail not shown here. Identical values can stand only once. Like-named read-outs stand apart in the source and are kept apart here.
# What was measured:
# [1] = system: CDK4-cyclinD3; conditions: concentration: 1 μM, replicates: in singlicate; n = 1
# [2] = system: CDK4; conditions: concentration: 1 μM, replicates: in singlicate, n = 1
# [3] = system: CDK5; conditions: concentration: 1 μM, replicates: in singlicate; n = 1
# [4] = system: CDK7; conditions: concentration: 1 μM, replicates: in singlicate, n = 1
# [5] = system: CDK8; conditions: concentration: 1 μM, replicates: in singlicate, n = 1
# [6] = system: CDK9; conditions: concentration: 1 μM, replicates: in singlicate, n = 1
# [7] = system: CDKL1; conditions: concentration: 1 μM, replicates: in singlicate, n = 1
# [8] = system: CDKL2; conditions: concentration: 1 μM, replicates: in singlicate, n = 1
# [9] = system: CDKL3; conditions: concentration: 1 μM, replicates: in singlicate; n = 1
# [10] = system: CDKL5; conditions: concentration: 1 μM, replicates: in singlicate; n = 1
# [11] = system: CHEK1; conditions: concentration: 1 μM, replicates: in singlicate, n = 1
# [12] = system: CHEK2; conditions: concentration: 1 μM, replicates: in singlicate, n = 1
# [13] = system: CIT; conditions: concentration: 1 μM, replicates: in singlicate, n = 1
# [14] = system: CLK1; conditions: concentration: 1 μM, replicates: in singlicate, n = 1
# [15] = system: CLK2; conditions: concentration: 1 μM, replicates: in singlicate, n = 1
# [16] = system: CLK3; conditions: concentration: 1 μM, replicates: in singlicate, n = 1
# [17] = system: CLK4; conditions: concentration: 1 μM, replicates: in singlicate, n = 1
# [18] = system: CSF1R-autoinhibited; conditions: concentration: 1 μM, replicates: in singlicate, n = 1
# [19] = system: CSF1R; conditions: concentration: 1 μM, replicates: in singlicate, n = 1
# [20] = system: CSK; conditions: concentration: 1 μM, replicates: in singlicate; n = 1
# 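Further: KINOMEscan kinase panel screen.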
smiles,measurement,setting,value
O=C(Nc1n[nH]c2cc(-c3cccc(F)c3)ccc12)C1CC1 [SB-735464],%Inh,[1],7%
same,%Inh,[2],44%
same,%Inh,[3],3%
same,%Inh,[4],0%
same,%Inh,[5],0%
same,%Inh,[6],0%
same,%Inh,[7],6%
same,%Inh,[8],57%
same,%Inh,[9],28%
same,%Inh,[10],4%
same,%Inh,[11],0%
same,%Inh,[12],0%
same,%Inh,[13],20%
same,%Inh,[14],12%
same,%Inh,[15],9%
same,%Inh,[16],22%
same,%Inh,[17],7%
same,%Inh,[18],0%
same,%Inh,[19],2%
same,%Inh,[20],2%
Cc1nnc(-c2ccc3occ(-c4ccc(C(C)O)cc4)c3c2)o1 (stereo not drawn),%Inh,[1],0%
same,%Inh,[2],0%
same,%Inh,[3],1%
same,%Inh,[4],17%
same,%Inh,[5],0%
same,%Inh,[6],8%
same,%Inh,[7],52%
same,%Inh,[8],0%
same,%Inh,[9],0%
same,%Inh,[10],25%
same,%Inh,[11],13%
same,%Inh,[12],15%
same,%Inh,[13],11%
same,%Inh,[14],31%
same,%Inh,[15],2%
same,%Inh,[16],6%
same,%Inh,[17],33%
same,%Inh,[18],6%
same,%Inh,[19],1%
same,%Inh,[20],3%
Cc1c2ccc(N(C)c3ccnc(Nc4cccc(S(N)(=O)=O)c4)n3)cc2nn1Cc1ccccc1.Cl.Cl [GW787226],%Inh,[1],0%
same,%Inh,[2],2%
same,%Inh,[3],0%
same,%Inh,[4],3%
same,%Inh,[5],0%
same,%Inh,[6],3%
same,%Inh,[7],0%
same,%Inh,[8],39%
same,%Inh,[9],10%
same,%Inh,[10],0%
same,%Inh,[11],0%
same,%Inh,[12],8%
same,%Inh,[13],6%
same,%Inh,[14],0%
same,%Inh,[15],12%
same,%Inh,[16],0%
same,%Inh,[17],0%
same,%Inh,[18],64%
same,%Inh,[19],100%
same,%Inh,[20],9%
COc1cc2c(cc1OC[C@@H](O)CO)ncc1c3ccc(C#N)cc3[nH]c21,%Inh,[1],0%
same,%Inh,[2],4%
same,%Inh,[3],17%
same,%Inh,[4],99.5%
same,%Inh,[5],15%
same,%Inh,[6],0%
same,%Inh,[7],12%
same,%Inh,[8],0%
same,%Inh,[9],8%
same,%Inh,[10],0%
same,%Inh,[11],7%
same,%Inh,[12],48%
same,%Inh,[13],94.8%
same,%Inh,[14],89%
same,%Inh,[15],88%
same,%Inh,[16],2%
same,%Inh,[17],89%
same,%Inh,[18],96.6%
same,%Inh,[19],44%
same,%Inh,[20],1%
CC(C)Oc1ccc2c(-c3ccnc(Nc4ccc(N5CCN(C)CC5)cc4)n3)cnn2n1 [GW696155],%Inh,[1],97.8%
same,%Inh,[2],58%
same,%Inh,[3],0%
same,%Inh,[4],99.8%
same,%Inh,[5],8%
same,%Inh,[6],21%
same,%Inh,[7],34%
same,%Inh,[8],99.6%
same,%Inh,[9],92%
same,%Inh,[10],43%
same,%Inh,[11],0%
same,%Inh,[12],67%
same,%Inh,[13],98.7%
same,%Inh,[14],97%
same,%Inh,[15],96.8%
same,%Inh,[16],1%
same,%Inh,[17],93.7%
same,%Inh,[18],58%
same,%Inh,[19],65%
same,%Inh,[20],34%
O=C(c1ccc(-c2cc(-c3c[nH]nc3-c3ccccn3)ccn2)cc1)N1CCOCC1 [GW812171],%Inh,[1],0%
same,%Inh,[2],1%
same,%Inh,[3],0%
same,%Inh,[4],17%
same,%Inh,[5],7%
same,%Inh,[6],0%
same,%Inh,[7],25%
same,%Inh,[8],8%
same,%Inh,[9],0%
same,%Inh,[10],0%
same,%Inh,[11],0%
same,%Inh,[12],0%
same,%Inh,[13],0%
same,%Inh,[14],0%
same,%Inh,[15],0%
same,%Inh,[16],0%
same,%Inh,[17],0%
same,%Inh,[18],12%
same,%Inh,[19],16%
same,%Inh,[20],51%
CC(C)(C)n1cnc2c(N)ncnc21 [SKF-97359],%Inh,[1],0%
same,%Inh,[2],0%
same,%Inh,[3],0%
same,%Inh,[4],0%
same,%Inh,[5],66%
same,%Inh,[6],0%
same,%Inh,[7],0%
same,%Inh,[8],28%
same,%Inh,[9],0%
same,%Inh,[10],0%
same,%Inh,[11],0%
same,%Inh,[12],2%
same,%Inh,[13],32%
same,%Inh,[14],14%
same,%Inh,[15],0%
same,%Inh,[16],0%
same,%Inh,[17],11%
same,%Inh,[18],28%
same,%Inh,[19],0%
same,%Inh,[20],0%
NCCNS(=O)(=O)c1ccc(-c2ccnc3[nH]ccc23)cc1 [GSK977617],%Inh,[1],0%
same,%Inh,[2]; 1 µM,34% and 27%
same,%Inh,[3],0%
same,%Inh,[4]; 1 µM,85% and 74%
same,%Inh,[5]; 1 µM,20% and 19%
same,%Inh,[6]; 1 µM,5% and 26%
same,%Inh,[7]; 1 µM,10% and 1%
same,%Inh,[8]; 1 µM,0% and 8%
same,%Inh,[9],0%
same,%Inh,[10],0%
same,%Inh,[11]; 1 µM,8% and 21%
same,%Inh,[12]; 1 µM,72% and 63%
same,%Inh,[13]; 1 µM,65% and 48%
same,%Inh,[14]; 1 µM,95.5% and 95.4%
same,%Inh,[15]; 1 µM,94.8% and 95.5%
same,%Inh,[16]; 1 µM,64% and 83%
same,%Inh,[17]; 1 µM,97.7% and 96%
same,%Inh,[18]; 1 µM,11% and 0%
same,%Inh,[19]; 1 µM,46% and 19%
same,%Inh,[20],0%
N#Cc1ccc(-c2cc(-c3c[nH]nc3-c3ccccn3)ccn2)cc1 [GW693028],%Inh,[1],2%
same,%Inh,[2],11%
same,%Inh,[3],0%
same,%Inh,[4],0%
same,%Inh,[5],23%
same,%Inh,[6],0%
same,%Inh,[7],8%
same,%Inh,[8],13%
same,%Inh,[9],0%
same,%Inh,[10],0%
same,%Inh,[11],0%
same,%Inh,[12],0%
same,%Inh,[13],35%
same,%Inh,[14],22%
same,%Inh,[15],8%
same,%Inh,[16],0%
same,%Inh,[17],38%
same,%Inh,[18],0%
same,%Inh,[19],20%
same,%Inh,[20],0%
